According to ChEMBL document CHEMBL4513142, “CO-ADD screening of Indiana University - Purdue University Indianapolis (USA) compounds”:
Several values for one entry are separate records, joined by “and”; a condition that tells them apart may be missing. Equal values may be shown once. Measured potencies and affinities stand elsewhere.

How the values were obtained:
Klebsiella pneumoniae = settings: Concentration 32 ug.mL-1, ASSAY_TEST Inhibition of Bacterial Growth, detection method Absorption (OD600), MEDIA CAMHB, plate type 384well, NBS, CORNING #3640, time 18 hr
Candida albicans = settings: 32 ug/mL
Cryptococcus neoformans = settings: Concentration 32 ug.mL-1, ASSAY_TEST Inhibition of Fungal Growth, detection method Resazurin, Absorption (OD600-OD570), plate type 384well, NBS, CORNING #3640

Structure (SMILES) | Inhibition (Klebsiella pneumoniae; 32 ug/mL) | Inhibition (Candida albicans) | Inhibition (Cryptococcus neoformans; 32 ug/mL) | Inhibition (Klebsiella pneumoniae) [%] | Inhibition (Cryptococcus neoformans) [%]
O=C(NC(Cc1ccc(Cl)nc1)C(=O)O)c1ccccc1 (stereo not given) | 9.49% and 7.67% | 3.67% and 3.1% | -7.31% and -8.02% |  | 
NC(Cc1ccccc1F)C(=O)O.O=C(O)C(F)(F)F (stereo not given) | -4.61% and -3.52% | 2.11% and 3.25% | -7.08% and 0.99% |  | 
[C-]#[N+]c1ccc(C(=O)NC(Cc2ccc(C(F)(F)F)cc2)C(=O)NCCC)cc1 (stereo not given) |  | 5.79% |  | 13.54 | -3.04
O=C(NC(CCCc1ccccc1)C(=O)O)c1cccc2ccccc12 (stereo not given) | 4.24% and 7.53% | 4.21% and 5.17% | -11.3% and -10.65% |  | 
CCCNC(=O)C(Cc1ccccc1)NC(=O)Cc1ccccc1 (stereo not given) |  | 5.66% |  | 14.33 | -5.77
NC(=O)[C@@H]1CCCN1C(=O)c1ccccn1 | 13.57% and 8.38% | 8.62% and 7.92% | -5.72% and -3.53% |  | 
COc1cc(C(=O)N[C@@H](CC(C)C)C(=O)O)ccc1O | 1.29% and 3.72% | 4.13% and 6.65% | -7.3% and -10.82% |  | 
CCCNC(=O)C(Cc1ccccc1C)NC(=O)c1ccc(C(F)(F)F)cc1 (stereo not given) |  | 0.78% |  | 12.54 | -3.03
CC(C)C[C@H](NC(=O)c1ccc(Cl)cc1Cl)C(N)=O | 14.05% and -7.39% | 4.49% and 5.39% | -13.33% and -10.52% |  | 
NC(Cc1cccc(F)c1)C(=O)O.O=C(O)C(F)(F)F (stereo not given) | 0.53% and 0.81% | 1.58% and 1.27% | -7.68% and -3.4% |  | 
[C-]#[N+]c1ccc(C(=O)NC(CC)C(=O)NCCC)cc1 (stereo not given) |  | -0.99% |  | 12.56 | -4.7
C[C@H](NC(=O)c1ccccc1Cl)C(=O)O | -1.23% and -3.38% | 4.87% and 8.5% | -5.22% and -11.03% |  | 
NC(=O)[C@H](Cc1ccccc1)NC(=O)c1c(F)c(F)c(F)c(F)c1F | 8.47% and 11.14% | 3.95% and 8.52% | -9.93% and -7.63% |  | 
[C-]#[N+]c1ccc(C(=O)NC(Cc2ccccc2F)C(=O)NCCC)cc1 (stereo not given) |  | 1.53% |  | 8.88 | -7.85
Cc1ccc(C(=O)NC(Cc2cc(F)c(F)cc2F)C(=O)O)cc1 (stereo not given) | 7.96% and 13.51% | 4.99% and 4.52% | -10.86% and -7.35% |  | 
[C-]#[N+]c1ccc(C(=O)NC(CC=C)C(=O)NCCC)cc1 (stereo not given) |  | 3.05% |  | 4.31 | -8.98
CCCNC(=O)C(Cc1ccccc1)NC(=O)c1ccc(F)cc1 (stereo not given) |  | 2.91% |  | 15.24 | -7.35
Cc1ccc(C(=O)NC(Cc2ccc(F)cc2)C(=O)O)cc1 (stereo not given) | -11.12% and 7.59% |  | -14.35% and -11.02% |  | 
NC(Cc1ccc(F)c(F)c1)C(=O)O.O=C(O)C(F)(F)F (stereo not given) | 7.21% and 5.15% | 1.67% and -0.02% | -13.22% and -14.09% |  | 
NC(Cc1ccccc1I)C(=O)O.O=C(O)C(F)(F)F (stereo not given) | 3.96% and 4.88% | 4.55% and 4.79% | -7.57% and -7.31% |  | 
[C-]#[N+]c1ccc(C(=O)NC(CC#C)C(=O)NCCC)cc1 (stereo not given) |  | 4.37% |  | 15.5 | -8.61
NC(=O)[C@H](Cc1ccccc1)NC(=O)c1cccnc1 | 15.19% and 20.47% | 6.63% and 4.08% | -3.63% and -8.29% |  | 
CCCNC(=O)C(Cc1ccc(F)cc1)NC(=O)c1ccccc1 (stereo not given) |  | 2.54% |  | 12.41 | -4.63
O=C(N[C@@H](Cc1ccccc1)C(=O)O)C1CCCCC1 | 1.14% and 5.62% |  | -13.27% and -11.08% |  | 
[C-]#[N+]c1ccc(C(=O)NC(Cc2ccc(F)cc2)C(=O)NCCC)cc1 (stereo not given) |  | 5.24% |  | 14.12 | -1.72
O=C(Cc1cccc(Br)c1)N[C@@H](Cc1ccccc1)C(=O)O | 7.39% and -2.64% |  | -5.52% and -8.87% |  | 
NC(Cc1ccc(F)cc1)C(=O)O.O=C(O)C(F)(F)F (stereo not given) | 1.77% and -4.38% | 1.28% and -0.06% | 6.08% and -8.37% |  | 
CC(C)C[C@H](NC(=O)c1cccnc1)C(N)=O | 3.3% and -1.43% |  | -4.01% and -5.8% |  | 
CC(C)[C@H](NC(=O)c1cccc(C(F)(F)F)c1)C(=O)O | -0.42% and 3.74% | 7.7% and 10.5% | -6.26% and -6.2% |  | 
Cc1ccc(C(=O)NC(Cc2ccccc2C#N)C(=O)O)cc1 (stereo not given) | 10.82% and 9.51% |  | -6.48% and -6.82% |  | 
